# Screening results from PubChem.
# Most compounds without a hit are left out; they make up all but 2.9% or so of the library.
# MEKK2 mut-MEK5 = signal of MEK5 binding to mutant human MEKK2 PB1 domain. bead flow cytometry, Alexa488-MEK5 binding to MEKK2 mutant. percent response, % at 10 µM. hit rate 0.35% among 290,000; in the data active means percent response above about 24%, passing the limit was not always enough
# B2AR ag = human beta-2 adrenergic receptor agonism by FAP; hit rate 0.43% among 340,000; Am2.2-beta2AR cells, FAP receptor internalization, flow cytometry; AID 504454; response, % (no concentration beside the values);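 active means response above a set limit, near 3 SD of response in nonfluorescent compounds, cut at about 42% in these data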
# MEKK2wt PB1 HTS = raises or lowers MEK5 binding to wildtype human MEKK2 PB1 domain; binding response (% of control), % at 10 µM; hit rate 1.1% among 290,000; Q9Y2U5; bead flow cytometry, Alexa488-MEK5 binding to MEKK2 WT; actives lie on both sides; in the data active means binding response below about 67% or above about 130%
# GRK2 inh = human GRK2 inhibition via aptamer displacement | bead flow cytometry, FAM-aptamer displacement from GRK2 | P25098 | inhibition of aptamer binding, % at 10 µM | hit rate 0.59% among 330,000;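 active means inhibition of aptamer binding above 40%, roughly 3 SD of noise, on plates passing a quality check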;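 further: median bead fluorescence of bound FAM aptamer so fluorescent compounds give negative values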
# MEKK3 PB1 HTS = MEKK3-MEK5 PB1 interaction, increase or decrease. Q99759. hit rate 1.4% among 290,000. binding response (% of control), % at 10 µM. bead-based flow cytometry, Alexa488-MEK5 binding to MEKK3; actives lie on both sides; 0 = blocked by unlabeled MEK5, 100 = vehicle;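 active means binding response more than 3 SD above or below the average of its plate-row segment, actives on both sides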;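 further: Alexa488 bead fluorescence after subtracting the streptavidin-only scavenger bead signal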
# Target sequence (Q99759 whole entry, looked up): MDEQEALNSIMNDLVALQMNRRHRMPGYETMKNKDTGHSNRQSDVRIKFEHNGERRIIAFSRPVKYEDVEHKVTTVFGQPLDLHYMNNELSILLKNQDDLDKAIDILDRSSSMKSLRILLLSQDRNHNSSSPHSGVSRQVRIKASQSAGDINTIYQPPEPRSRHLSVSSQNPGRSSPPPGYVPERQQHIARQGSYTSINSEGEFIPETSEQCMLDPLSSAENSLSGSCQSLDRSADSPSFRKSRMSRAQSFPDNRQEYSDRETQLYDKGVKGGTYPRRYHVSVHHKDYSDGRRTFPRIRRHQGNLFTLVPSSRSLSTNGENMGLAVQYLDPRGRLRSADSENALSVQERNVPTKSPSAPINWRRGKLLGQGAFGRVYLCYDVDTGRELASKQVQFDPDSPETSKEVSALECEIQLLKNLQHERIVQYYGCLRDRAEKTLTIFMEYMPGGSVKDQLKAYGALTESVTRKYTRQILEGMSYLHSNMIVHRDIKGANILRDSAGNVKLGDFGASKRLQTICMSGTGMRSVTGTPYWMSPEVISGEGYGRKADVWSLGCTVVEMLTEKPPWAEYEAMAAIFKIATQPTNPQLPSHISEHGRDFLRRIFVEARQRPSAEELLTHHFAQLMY
# MEKK2wt confirm = raises or lowers MEK5 binding to wildtype human MEKK2, retest; binding response (% of control), % at 10 µM; bead flow cytometry, Alexa488-MEK5 binding to MEKK2 WT; actives lie on both sides; shares compounds with MEKK3 PB1 HTS; hit rate 2.4% among 5,900; in the data active means binding response below about 16% or above about 210%; inactive means in between
# MEKK2mut-MEK5 = signal of MEK5 binding to mutant human MEKK2, retest; shares compounds with MEKK3 PB1 HTS; bead flow cytometry, Alexa488-MEK5 binding to MEKK2 mutant; percent response, % at 10 µM; hit rate 2% among 5,900; in the data active means percent response mostly above about 71%, no sharp cut-off; inactive means mostly below about 38%;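 further: higher means compound restores mutant binding toward wildtype level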
# MEKK3 confirm = MEKK3-MEK5 PB1 inhibition, single concentration confirmation. shares compounds with MEKK3 PB1 HTS. bead flow cytometry, Alexa488-MEK5 binding to MEKK3; hits give low values. binding response (% of control), % at 10 µM. hit rate 1.8% among 5,900. AID 1894;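 active means binding response below 72% of control, or above a set upper limit, though filed actives all read lower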;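 further: 100% = DMSO only wells and 0% = binding blocked by excess unlabeled MEK5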
# Numbers without * were called inactive; x = no result given; + = active, no number; [ ] = remark or other dose.
SMILES,MEKK2 mut-MEK5,B2AR ag,MEKK2wt PB1 HTS,GRK2 inh,MEKK3 PB1 HTS,MEKK2wt confirm,MEKK2mut-MEK5,MEKK3 confirm
COc1ccc2oc(=O)c(C(=O)NCC3CCCO3)cc2c1 (configuration not stated),-7,6,94,5,82*[inhibitor],101,-6,98
Cc1c(N=c2c(=O)c3ccccc3c2=O)c(=O)n(-c2ccccc2)n1C,1,x,96,4,99,x,x,x
CCOC(=O)C1(C#N)Cc2ccccc2C1,x,0,x,x,x,x,x,x
CC1CCCN(CCOCCOc2ccc(Br)cc2Cl)C1 (configuration not stated),7,18,112,0,150*,111,11,98
CC(=O)Nc1ccc(-c2nc3cc(Cl)ccc3o2)cc1,4,-3,105,1,106,x,x,x
COc1ccccc1Nc1nnc(SCc2cc(=O)n3cc(C)ccc3n2)s1,1,-3,111,1,142*,90,-10,92
Cc1ncc(CO)c(CNc2ccc(-c3nc4ccccc4[nH]3)cc2)c1O,-2,-21,104,0,100,x,x,x
CCN(CC)c1ccc(NC(=O)CN2CCN(CC(=O)Nc3ccccc3F)CC2)cc1,13,4,124,2,122*,104,2,97
COc1cc(OC)cc(C(=O)Nc2cc(-c3cn4cccnc4n3)ccc2C)c1,1,-2,103,1,103,x,x,x
O=C(COC(=O)C12CC3CC(CC(C3)C1)C2)NNC(=O)c1ccccc1,x,1,x,0,x,x,x,x
Cc1ccc2c(c1)c1ncnc(N3CCOCC3)c1n2C,x,-4,x,2,x,x,x,x
CN(C)CCCN1c2ccccc2Sc2ccc(Cl)cc21,13,14,153*,0,102,149,27,107
COc1ccccc1N(CC(=O)Nc1cc(S(=O)(=O)N(C)C)ccc1C)S(=O)(=O)c1cccs1,x,5,x,0,x,x,x,x
CC(=O)N=c1c(C#N)cc2c(=O)n3ccccc3nc2n1Cc1ccccc1,1,7,105,1,135*,114,14,91
N#CC(C#N)=Cc1cc2ccccc2nc1N1CCOCC1,0,14,103,4,135*,102,5,104
Cn1nc(C(F)(F)F)c(-c2ccc(Br)cc2)c1NC(=O)Nc1ccc(F)cc1F,31,13,138*,0,133*,110,2,102
O=C(Nc1cccc(Cl)c1)Nc1cccc(Cl)c1,16,-3,161*,2,112,150,32,105
O=C(O)C1C2CCC(O2)C1C(=O)Nc1ccc(F)c(Cl)c1 (configuration not stated),3,-5,104,1,103,x,x,x
CCN(C(=O)COC(=O)c1ccccc1Nc1ccccc1)c1c(N)n(Cc2ccccc2)c(=O)[nH]c1=O,x,7,x,x,x,x,x,x
COC(=O)[C@]1(C)N[C@H](CN(C)C(=O)c2ccccc2)[C@@H]2C(=O)N(C)C(=O)[C@@H]21,x,4,x,6,x,x,x,x
CCOc1ccc(NC(=O)CSc2nnnn2-c2ccc(C(N)=O)cc2)cc1,3,-16,102,4,106,x,x,x
O=C(Nc1cccc(Cl)c1)Nc1cc(S(=O)(=O)N2CCCCC2)ccc1Cl,78*,5,131,1,102,124,1,103
COc1ccccc1C(CNC(=O)CCNS(=O)(=O)c1ccc(Br)cc1)N1CCCC1 (configuration not stated),x,3,x,x,x,x,x,x
CCOC(=O)/C=c1/s/c(=C/c2ccccc2OC)c(=O)n1CC(=O)N1CCOCC1,x,-5,x,x,x,x,x,x
CC1CCCCN1c1nc2nonc2nc1N1CCCCC1C (configuration not stated),6,0,97,0,126*,98,-2,99
SMILES,MEKK2 mut-MEK5,B2AR ag,MEKK2wt PB1 HTS,GRK2 inh,MEKK3 PB1 HTS,MEKK2wt confirm,MEKK2mut-MEK5,MEKK3 confirm
CCOC(=O)C1CCCN(C(=O)c2ccc(Cl)cc2)C1 (configuration not stated),-3,8,94,3,94,x,x,x
COc1cc(CNCc2cccs2)ccc1OCc1cccs1,-27,-1,-1.0*[inhibitor],2,2.0*[inhibitor],122,12,102
COCc1cc(CNC(=O)C2CCC(=O)N(Cc3ccccc3OC)C2)[nH]n1 (configuration not stated),0,14,104,0,101,x,x,x
Clc1ccccc1OCc1nn[nH]n1,27,2,118,3,131*,107,2,103
COC(=O)c1ccc(NC(=O)CCS(=O)(=O)c2ccc3c(c2)NC(=O)C(C)S3)cc1 (configuration not stated),3,-1,105,6,102,x,x,x
Cc1cccc(-n2cc(CN3CCN(Cc4nccn4C)CC3)c(-c3cccc(F)c3)n2)c1,34,1,153*,0,106,138,19,107
COc1ccc(Nc2cc(C)nc3c(C)cccc23)cc1OC,26*,20,116,0,111,109,6,105
CCOC(=O)N1CCN(C(=O)CN(c2ccccc2OC)S(=O)(=O)c2ccc(C)cc2)CC1,-25,0,18*[inhibitor],0,12*[inhibitor],100,0,103
COc1ccc(CC(=O)N2N=C(C)CC2(O)c2cccnc2)cc1OC (configuration not stated),-1,-15,100,0,128*,103,-4,103
CC1CCc2c(C(=O)NCC3CCCO3)csc2C1 (configuration not stated),1,-17,96,0,99,x,x,x
Cc1cc(C)cc(-c2nnc(SCC(=O)NCc3cccs3)o2)c1,-20,7,-2.0*[inhibitor],6,1.0*[inhibitor],113,6,102
CC(C)C1CC(C(=O)Nc2ccccc2)C(=O)O1 (configuration not stated),x,-1,x,1,x,x,x,x
Nc1nc(OCC2CCCCC2)c2[nH]cnc2n1,8,-11,106,0,104,x,x,x
COc1ccccc1C(=O)NCCC(=O)Nc1cccnc1,-13,-16,80,2,73*[inhibitor],105,0,102
COCCN1C(=O)N[C@H](c2cccc(C(F)(F)F)c2)C(C(=O)OC)=C1C,-6,x,92,x,98,x,x,x
CCCCNC(=O)C1CCN(C(=O)C2CCN(S(=O)(=O)c3ccc(C)cc3)CC2)CC1,0,4,103,0,100,x,x,x
CSCCC(NC(=O)c1cccc(S(=O)(=O)N2CCOCC2)c1)C(=O)Nc1ccc(F)cc1 (configuration not stated),1,1,100,1,97,x,x,x
Cc1ccc(C(=O)NCc2ccco2)cc1,-2,3,99,2,99,x,x,x
